For 33 molecules, inhibition results are on record in ChEMBL document CHEMBL1961873, “Compounds: GSK PKIS; Assays: Nanosyn kinase panel” (2012).

Sequence of Mitogen-activated protein kinase 3 (Homo sapiens) (P27361 whole entry): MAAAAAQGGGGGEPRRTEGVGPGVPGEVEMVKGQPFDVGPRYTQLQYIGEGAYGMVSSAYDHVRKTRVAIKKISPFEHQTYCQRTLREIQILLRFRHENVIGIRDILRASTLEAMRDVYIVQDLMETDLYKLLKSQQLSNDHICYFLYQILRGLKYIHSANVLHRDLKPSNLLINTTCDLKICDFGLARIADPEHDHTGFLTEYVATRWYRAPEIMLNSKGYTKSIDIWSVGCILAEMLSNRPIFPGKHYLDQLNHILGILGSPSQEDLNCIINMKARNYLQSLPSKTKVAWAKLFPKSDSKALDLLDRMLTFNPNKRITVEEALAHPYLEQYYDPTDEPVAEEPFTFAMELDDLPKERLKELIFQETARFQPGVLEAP

The first assay addresses Mitogen-activated protein kinase 3 (Homo sapiens) (UniProt P27361). The note with it: at 1 µM.
Consider `CN1CCN(C(=O)c2ccc(NC(=O)Nc3ccc(N(C)c4ccnc(Nc5ccc(CS(C)(=O)=O)cc5)n4)cc3)cc2)CC1`, for which the inhibition was determined as 4.83%.

For `Oc1cccc(-c2nc(-c3ccccc3)[nH]c2-c2ccncc2)c1`, the inhibition is 5.5%.

As to `COc1cccc(-n2ncc3c(N/N=C/c4ccc(C)cc4)ncnc32)c1`, the inhibition stood at 3.26%.

For `CN(C)CCCn1c(-c2nonc2N)nc2cnccc21`, the inhibition came out at 2.88%.

As for `NS(=O)(=O)c1cccc(-c2cc3ccncc3cc2OCc2ccccc2)c1`, the inhibition was found to be 4.26%.

On to `O=C1Nc2ccccc2/C1=C/Nc1ccc2[nH]c(=O)[nH]c2c1`, for which the inhibition is 3.88%.

Consider `Cc1ccc(C(=O)NC2CC2)cc1-c1ccc2[nH]ncc2c1`, for which the inhibition is -2.12%.

As to `N#Cc1c(NC(=O)c2ccccc2F)sc2c1CCCC2`, the inhibition is -1.26%.

For the molecule `COC(=O)c1ccc2c(c1)C(=Cc1cc(Br)c(O)c(Br)c1)C(=O)N2`, the inhibition was determined as 5.46%.

Take `NS(=O)(=O)c1ccc(N/N=C2\C(=O)Nc3ccc(Cl)cc32)cc1`: the inhibition was 4.54%.

As for `O=C(Nc1ccc(Oc2ccc3[nH]c(NC(=O)c4ccco4)nc3c2)cc1)Nc1cc(C(F)(F)F)ccc1F`, the inhibition is 2.24%.

For `CS(=O)(=O)Nc1cccc(-c2ccc3c(NC(=O)C4CC4)n[nH]c3c2)c1`, the inhibition amounted to 1.38%.

On to `c1ccc(Nc2ncc(-c3ccccc3)o2)cc1`, for which the inhibition amounted to 4.13%.

For `CC(C)c1ccc(Nc2nccc(-c3cnn4ncccc34)n2)cc1`, the inhibition is 3%.

Take `CCS(=O)(=O)c1ccc(OC)c(Nc2ncc(-c3cccc(OC)c3)o2)c1`: the inhibition was -2.17%.

In the case of `N#Cc1cccc(Nc2nccc(-c3cnn4ncccc34)n2)c1`, the inhibition stood at 35.8%.

Take `COc1cc2ncnc(Nc3ccc4c(cnn4Cc4ccccc4)c3)c2cc1OC`: the inhibition stood at 3.12%.

For the molecule `COc1cc2ncn(-c3cc(OCc4ccccc4S(C)(=O)=O)c(C#N)s3)c2cc1OC`, the inhibition turned out to be 4.78%.

Turning to `CN(c1ccc(NC(=O)Nc2ccc(OC(F)(F)F)cc2)cc1)c1ccnc(Nc2cccc(S(N)(=O)=O)c2)n1`, the inhibition was found to be 3.33%.

As for `ON=C1CCc2cc(-c3nc(C4CCNCC4)[nH]c3-c3ccncc3)ccc21`, the inhibition worked out at 0.97%.

Turning to `[O-][S+]1CCN(Cc2ccc(-c3ccc4ncnc(Nc5ccc(OCc6ccccc6)c(Cl)c5)c4c3)o2)CC1`, the inhibition turned out to be 2.24%.

With `NS(=O)(=O)c1ccc(NC=C2C(=O)Nc3ccc4ncsc4c32)cc1`, the inhibition was 28.1%.

Consider `OCc1ccc(-c2nc(-c3ccccn3)c(-c3ccc4c(c3)OCO4)[nH]2)cc1`, for which the inhibition amounted to 1.38%.

In the case of `COc1cc(Nc2nccc(-c3cnn4ncccc34)n2)cc(OC)c1`, the inhibition was found to be 9.37%.

Turning to `Cc1ccc2c(-c3ccnc(Nc4ccc5c(c4)OCCO5)n3)c(-c3ccc(C(F)(F)F)cc3)nn2n1`, the inhibition was found to be 3.87%.

`Nc1nccc(-c2c(-c3ccc(F)cc3)ncn2CCCN2CCOCC2)n1`: the inhibition is 5.63%.

`COc1cccc(-n2nc(C)c3c(N/N=C(\C)c4ccncc4)ncnc32)c1`: the inhibition was -1.26%.

In the case of `Nc1nccc(-c2c(-c3ccc(F)cc3)nn3cc(C(F)(F)F)ccc23)n1`, the inhibition was 2.32%.

With `COc1cc(/C=N/Nc2ncnc3c2cnn3C(C)C)ccc1O`, the inhibition was 2.88%.

Consider `NC(=O)c1cccc(Nc2nccc(Nc3cccc(F)c3)n2)c1`, for which the inhibition was found to be 1.21%.

Regarding `COC(=O)Nc1nc2cc(Oc3ccc(NC(=O)Nc4cccc(Br)c4)cc3)ccc2[nH]1`, the inhibition was found to be 3.83%.

As to `NS(=O)(=O)c1ccc(Nc2cc(-c3cccc(O)c3)n[nH]2)cc1`, the inhibition came out at 3.73%.

In the case of `Cc1ccc2c(-c3ccnc(Nc4cccc(C(F)(F)F)c4)n3)c(-c3ccccc3)nn2n1`, the inhibition was 8.27%.

In a further assay the target is SRSF protein kinase 3 (Homo sapiens) (UniProt Q9UPE1). To be noted: at 0.1 µM.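 Note: mean of replicate inhibition values against MSSK1 kinase, profiled within the GSK PKIS kinase inhibitor set screen.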
Sequence of SRSF protein kinase 3 (Homo sapiens) (Q9UPE1 whole entry): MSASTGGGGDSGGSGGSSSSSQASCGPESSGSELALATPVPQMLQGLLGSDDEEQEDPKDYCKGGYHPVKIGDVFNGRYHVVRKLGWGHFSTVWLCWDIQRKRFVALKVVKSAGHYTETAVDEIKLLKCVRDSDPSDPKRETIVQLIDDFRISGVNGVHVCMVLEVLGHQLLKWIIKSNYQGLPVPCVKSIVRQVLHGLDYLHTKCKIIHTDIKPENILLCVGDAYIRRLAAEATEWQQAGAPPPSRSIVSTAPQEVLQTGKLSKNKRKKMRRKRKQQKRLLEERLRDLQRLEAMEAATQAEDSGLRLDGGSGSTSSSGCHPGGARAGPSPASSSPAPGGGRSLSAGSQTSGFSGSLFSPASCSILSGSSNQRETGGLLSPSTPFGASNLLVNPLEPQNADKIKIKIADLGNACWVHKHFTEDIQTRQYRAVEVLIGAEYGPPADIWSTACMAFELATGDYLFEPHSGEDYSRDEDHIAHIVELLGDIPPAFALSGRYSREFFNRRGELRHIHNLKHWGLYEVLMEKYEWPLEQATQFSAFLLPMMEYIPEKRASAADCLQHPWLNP
As to `CN1CCN(C(=O)c2ccc(NC(=O)Nc3ccc(N(C)c4ccnc(Nc5ccc(CS(C)(=O)=O)cc5)n4)cc3)cc2)CC1`, the inhibition was -0.32%.

As for `Oc1cccc(-c2nc(-c3ccccc3)[nH]c2-c2ccncc2)c1`, the inhibition turned out to be 1.08%.

Turning to `COc1cccc(-n2ncc3c(N/N=C/c4ccc(C)cc4)ncnc32)c1`, the inhibition was 3.27%.

On to `CN(C)CCCn1c(-c2nonc2N)nc2cnccc21`, for which the inhibition was -1.86%.

As to `NS(=O)(=O)c1cccc(-c2cc3ccncc3cc2OCc2ccccc2)c1`, the inhibition is -0.37%.

As to `O=C1Nc2ccccc2/C1=C/Nc1ccc2[nH]c(=O)[nH]c2c1`, the inhibition is -2.26%.

For the molecule `Cc1ccc(C(=O)NC2CC2)cc1-c1ccc2[nH]ncc2c1`, the inhibition turned out to be 2.03%.

For the molecule `N#Cc1c(NC(=O)c2ccccc2F)sc2c1CCCC2`, the inhibition is -1.34%.

Turning to `COC(=O)c1ccc2c(c1)C(=Cc1cc(Br)c(O)c(Br)c1)C(=O)N2`, the inhibition was 3.56%.

`NS(=O)(=O)c1ccc(N/N=C2\C(=O)Nc3ccc(Cl)cc32)cc1`: the inhibition was -0.26%.

Take `O=C(Nc1ccc(Oc2ccc3[nH]c(NC(=O)c4ccco4)nc3c2)cc1)Nc1cc(C(F)(F)F)ccc1F`: the inhibition was 2.34%.

As to `CS(=O)(=O)Nc1cccc(-c2ccc3c(NC(=O)C4CC4)n[nH]c3c2)c1`, the inhibition was -2.12%.

For `c1ccc(Nc2ncc(-c3ccccc3)o2)cc1`, the inhibition was -1.27%.

As for `CC(C)c1ccc(Nc2nccc(-c3cnn4ncccc34)n2)cc1`, the inhibition is -1.04%.

`CCS(=O)(=O)c1ccc(OC)c(Nc2ncc(-c3cccc(OC)c3)o2)c1`: the inhibition was determined as 0.87%.

Take `N#Cc1cccc(Nc2nccc(-c3cnn4ncccc34)n2)c1`: the inhibition was determined as 0.24%.

As to `COc1cc2ncnc(Nc3ccc4c(cnn4Cc4ccccc4)c3)c2cc1OC`, the inhibition is -1.9%.

Turning to `COc1cc2ncn(-c3cc(OCc4ccccc4S(C)(=O)=O)c(C#N)s3)c2cc1OC`, the inhibition is 0.72%.

Consider `CN(c1ccc(NC(=O)Nc2ccc(OC(F)(F)F)cc2)cc1)c1ccnc(Nc2cccc(S(N)(=O)=O)c2)n1`, for which the inhibition is -1.09%.

Consider `ON=C1CCc2cc(-c3nc(C4CCNCC4)[nH]c3-c3ccncc3)ccc21`, for which the inhibition was -1.32%.

For `[O-][S+]1CCN(Cc2ccc(-c3ccc4ncnc(Nc5ccc(OCc6ccccc6)c(Cl)c5)c4c3)o2)CC1`, the inhibition was -1.59%.

For the molecule `NS(=O)(=O)c1ccc(NC=C2C(=O)Nc3ccc4ncsc4c32)cc1`, the inhibition is -0.67%.

Regarding `OCc1ccc(-c2nc(-c3ccccn3)c(-c3ccc4c(c3)OCO4)[nH]2)cc1`, the inhibition was 1.23%.

For `COc1cc(Nc2nccc(-c3cnn4ncccc34)n2)cc(OC)c1`, the inhibition is -0.86%.

As to `Cc1ccc2c(-c3ccnc(Nc4ccc5c(c4)OCCO5)n3)c(-c3ccc(C(F)(F)F)cc3)nn2n1`, the inhibition is -2.01%.

On to `Nc1nccc(-c2c(-c3ccc(F)cc3)ncn2CCCN2CCOCC2)n1`, for which the inhibition was -3.36%.

For `COc1cccc(-n2nc(C)c3c(N/N=C(\C)c4ccncc4)ncnc32)c1`, the inhibition was -0.29%.

Consider `Nc1nccc(-c2c(-c3ccc(F)cc3)nn3cc(C(F)(F)F)ccc23)n1`, for which the inhibition was -1.48%.

Consider `COc1cc(/C=N/Nc2ncnc3c2cnn3C(C)C)ccc1O`, for which the inhibition is -2.39%.

Take `NC(=O)c1cccc(Nc2nccc(Nc3cccc(F)c3)n2)c1`: the inhibition is -1.02%.

`COC(=O)Nc1nc2cc(Oc3ccc(NC(=O)Nc4cccc(Br)c4)cc3)ccc2[nH]1`: the inhibition was -0.78%.

Consider `NS(=O)(=O)c1ccc(Nc2cc(-c3cccc(O)c3)n[nH]2)cc1`, for which the inhibition came to 0.13%.

Consider `Cc1ccc2c(-c3ccnc(Nc4cccc(C(F)(F)F)c4)n3)c(-c3ccccc3)nn2n1`, for which the inhibition was determined as 0.34%.

As usually defined, the inhibition is the relative decrease from the control value, in per cent.
